The record followed here is PubChem BioAssay (NCATS).

The conditions of test [1]: Ebola virus entry assay, green fluorescence channel.
The conditions of test [2]: Ebola virus entry assay, blue channel fluorescence.
For test [3] the following is noted: Ebola virus entry assay, ratio channel.
The conditions of test [4]: Ebola virus entry assay, green channel fluorescence.
The conditions of test [5]: Ebola virus entry assay, reporter ratio channel; AC50: Channel type: primary unless noted; outcome: Channel type: primary unless noted.
For test [6] the following is noted: Ebola virus entry assay, blue channel (ratio component).
Test [7] can be described thus: Immunotoxin (HA22) sensitization/mitigation study. Vehicle arm (PBS) (AID 1159510). Conditions: cancer cells viability with PBS vehicle (HA22 study); series mostly up to 46.1 µM.
A short description of test [8]: Immunotoxin (SS1P) sensitization/mitigation study. Vehicle arm (DMEM) (AID 1159513). Conditions: cell viability with vehicle (DMEM); series mostly up to 46.1 µM.
Test [9] can be described thus: qHTS profiling of the MIPE4 collection as inhibitors of Plasmodium falciparum (3D7) proliferation (AID 743344).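 Further: scaled between DMSO vehicle wells and 0.29 µM artemisinin as full inhibition.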 Conditions: P. falciparum 3D7 in erythrocytes, SYBR Green DNA fluorescence, 72 h; at 28.5 µM (top of the series) unless noted. The method, boiled down: (§1)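 Parasite DNA was quantified by SYBR Green I fluorescence (ex 485, em 535 nm) after overnight lysis in saponin/Triton buffer at room temperature. Cultures at 0.3% parasitemia and 2.5% hematocrit were first exposed to compound for 72 h at 37 C; signals were normalised to artemisinin (0.29 uM) and vehicle wells.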
A general note: Quantitative high-throughput screening tests each substance at several concentrations.

The nature of test [10]: qHTS profiling of the MIPE4 collection as inhibitors of Plasmodium falciparum (DD2) proliferation (AID 743345). Conditions: P. falciparum Dd2 in erythrocytes, SYBR Green DNA, 72 h; at 28.5 µM (top of the series) unless noted. The method, boiled down: as §1
Test [11] can be described thus: qHTS profiling of the MIPE4 collection as inhibitors of Plasmodium falciparum (HB3) proliferation (AID 743347).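 Further: plate controls were DMSO vehicle wells for no effect and artemisinin wells for full effect.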 Conditions: P. falciparum HB3 in erythrocytes, SYBR Green DNA, 72 h; at 28.5 µM (top of the series) unless noted. The method, boiled down: as §1
A short description of test [12]: qHTS profiling for inhibitors of Plasmodium falciparum (DD2) proliferation (AID 743323). Conditions: lower = more inhibition; at 28.7 µM (top of the series). The method, boiled down:
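P. falciparum Dd2-infected erythrocytes (0.3% parasitemia, 2.5% hematocrit) exposed 72 h at 37 C, 5% CO2. Lysis with SYBR Green, overnight at room temperature, fluorescence 485/535 nm; normalized to 0.29 uM artemisinin and DMSO.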

Test [13] can be described thus: qHTS profiling for inhibitors of Plasmodium falciparum (HB3) proliferation (AID 743324; active means well fitted curve in the direction sought with a large enough effect; inactive means no such curve, though single readings can be large or run the other way;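 further: 100% = DMSO vehicle wells and 0% = artemisinin-treated control wells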). Conditions: Plasmodium falciparum HB3 blood-stage proliferation; at 28.7 µM (top of the series). The method, boiled down: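 SYBR Green fluorescence (485 ex/535 em) of lysed cultures, incubated overnight at room temperature in the dark, quantifies parasite DNA. Infected erythrocytes at 0.3% parasitemia and 2.5% hematocrit were exposed 72 h; values normalized to DMSO and 0.29 uM artemisinin controls.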

Test [14] in a line: qHTS profiling of the MIPE4 collection as inhibitors of Plasmodium falciparum (DD2) proliferation (Rep 2) (AID 743346). Conditions: P. falciparum Dd2 in erythrocytes, SYBR Green DNA, 72 h; at 28.5 µM (top of the series) unless noted. The method, boiled down: as §1
The conditions of test [15]: Ebola virus entry assay, green fluorescence channel. The source holds these as a separate data set.
For test [16] the following is noted: Ebola virus entry assay, ratio channel readout.
The conditions of test [17]: Ebola virus entry assay, blue channel fluorescence. This is another data set of the same source.
The conditions of test [18]: Ebola virus entry cell assay, ratio channel.

Where “and” joins values, the source holds several entries; their conditions need not be identical. Identical values can stand only once. For part of these data: Potency and affinity values are given separately. Some structures have more than one record in an assay (separate samples or runs), and their calls can disagree. Calls of active or inactive are those of the source.
Wherever efficacy is given: 0% is about no effect.

For the molecule `NP(N)(=O)NC(=O)c1ccc(F)cc1`, the efficacy in test [1] was -25% (inactive). For the same molecule, the molecule was called inactive in [2], in test [3], in test [4], in [5] and in test [6].

For orientation: AC50 means the midpoint of the concentration-response curve, whichever way the signal moves. For the molecule `OC1(c2ccc(Cl)c(C(F)(F)F)c2)CCN(CCCC(c2ccc(F)cc2)c2ccc(F)cc2)CC1`, the efficacy in test [1] is -169% (inactive). Moreover, the AC50 in [2] is 5.01 µM (active); in test [3], 2.82 µM (active); in test [5] it was 2.82 µM (active).

Consider `CC(CCc1ccccc1)NC(C)C(O)c1ccc(O)cc1` (stereo not given), for which, in [1], the efficacy is 36.4% (inactive). In addition, the AC50 in [2], in test [3] and in [5] was 35.5 µM (active) each time.

For the molecule `Cc1ccc2c(c1)C1CN(C)CCC1N2` (stereo not given), in test [1], the efficacy is 62.7% (inactive). Besides, the values for the AC50 in [2], in test [3] and in [5] were 17.8 µM (active), 10 µM (active) and 10 µM (active), respectively.

Consider `CC(=O)SC[C@@H](C)C(=O)N1CCC[C@H]1C(=O)N[C@@H](Cc1ccccc1)C(=O)O`, for which the efficacy in test [1] is 13.4% (inactive). Moreover, the result in [2], in [3], in test [4], in test [5] and in test [6] was inactive. The Potency result in test [7] and in test [8] was “inactive” each time.

In the case of `NC(=Nc1ccccc1)Nc1ccccc1`, in [1], the efficacy is -28.5% (inactive). Further, the values for the AC50 in [2] and in [5] were 3.16 µM (active) and 31.6 µM (active), respectively. For the same molecule, the result in [3] and in test [5] was inactive.

As to `CCn1cc(C(=O)O)c(=O)c2ccc(C)nc21`, in test [1], the efficacy is 67.7% (inactive). Moreover, the molecule was called inactive in test [2], in test [3] and in test [5].

On to `Cn1cnc2c(F)c(Nc3ccc(Br)cc3Cl)c(C(=O)NOCCO)cc21`, for which the efficacy in test [1] is 24.6% (inactive). Further, the molecule was called inactive in [2], in [3], in test [4], in [5] and in test [6]. Further, the Potency entry in test [7] and in test [8] was “inactive” in each case.

With `COc1ccc2c(c1OC)CN1CCc3cc4c(cc3C1C2)OCO4` (stereo not given), in test [9], the parasite growth, % of DMSO control came out at 12.7%. For the same molecule, the parasite growth remaining, % of DMSO control (lower = more inhibition) in test [10] worked out at 24.6%. Also, the growth, % of control in [11] is 7.61%. In test [1], the efficacy was -21% (inactive). The outcome in [2], in test [3], in test [4], in test [5] and in test [6] was inactive.

Regarding `CN1CC(=O)N/C1=N/C(=O)Nc1cccc(Cl)c1`, in [1], the efficacy was -15.3% (inactive). Besides, the result in test [2], in test [3], in test [4], in test [5] and in [6] was inactive. For the same molecule, the Potency result in test [7] and in test [8] was “inactive” in each case.

As to `CC(C)(C)CC(C)(C)c1ccc(O)cc1`, the efficacy in test [1] was -38.7% (inactive). Moreover, the AC50 in [2] is 20 µM (active); in test [3], 17.8 µM (active) and 15.8 µM (active); in test [5], 17.8 µM (active) and 15.8 µM (active).

As for `NCC(O)c1ccc(O)cc1` (stereo not given), in [1], the efficacy was -25.6% (inactive). Also, the call in [2], in test [3], in test [4], in test [5] and in test [6] was inactive.

Regarding `C#CCOC(C(=O)OCCN(C)C)(c1ccccc1)c1ccccc1`, the efficacy in test [1] was 46% (inactive). Besides, the AC50 in test [2] was 12.6 µM (active); in [3], 14.1 µM (active); in test [5], 14.1 µM (active).

Turning to `Oc1ccc(Cl)cc1Cc1ccccc1`, the efficacy in [1] was -105% (inactive). Further, the AC50 in test [2] is 20 µM (active); in [3], 10 µM (active) and 14.1 µM (active); in test [5], 10 µM (active) and 14.1 µM (active).

`Cc1cccc(C)c1NC(=O)CN1CCN(CCCC(c2ccc(F)cc2)c2ccc(F)cc2)CC1`: the efficacy in test [1] is 109% (inactive). Besides, the AC50 in [2], in [3] and in test [5] was 3.16 µM (active) throughout.

Take `C[C@]12CCC(=O)C(O)=C1CC[C@@H]1[C@@H]2CC[C@]2(C)C(=O)CC[C@@H]12`: the activity, percent of control in [12] came to 71.8%. For the same molecule, in test [13], the remaining proliferation (% of control), lower = more inhibition was determined as 108%. The efficacy in test [1] is -14% (inactive). For the same molecule, the result in [2], in test [3], in test [4], in test [5] and in [6] was inactive. Besides, the Potency result in [7] and in test [8] was “inactive” in each case.

As for `CCCN1CCC[C@@H]2Cc3nc(N)ncc3C[C@H]21`, the efficacy in test [1] is 40.4% (inactive). Besides, the AC50 in [2] and in [5] was 39.8 µM (active) each time. Besides, in test [3], the outcome was inactive.

For `O=C(O)c1ccc2[nH]cc(CCCCN3CC=C(c4ccccc4)CC3)c2c1`, the efficacy in test [1] was 28% (inactive). For the same molecule, the molecule was called inactive in test [2], in [3], in test [4], in test [5] and in test [6].

`CC(C)(C)NCC(O)c1cc(Cl)c(N)c(Cl)c1` (stereo not given): the efficacy in test [1] was -12% (inactive). Also, the molecule was classed as inactive in test [2], in [3], in test [4], in test [5] and in [6].

For the molecule `COC[C@@H](NC(C)=O)C(=O)NCc1ccccc1`, the parasite growth, % of DMSO control in test [9] came to 371%. Also, in [10], the parasite growth remaining, % of DMSO control (lower = more inhibition) was 113%. Also, in test [1], the efficacy is -31.5% (inactive). The molecule was called inactive in test [2], in test [3], in test [4], in test [5] and in [6].

Turning to `COC(=O)Nc1nc2ccc(C(=O)c3cccs3)cc2[nH]1`, the efficacy in test [1] is 64.8% (inactive). In addition, the AC50 in test [2], in test [3] and in [5] was 0.708 µM (active) each time. Moreover, the outcome in test [5] is “inactive [Channel type: confirmation]”.

On to `CN(C)CCc1ccc(O)cc1`, for which the parasite growth, % of DMSO control in [9] is 103%. In addition, the parasite growth remaining, % of DMSO control (lower = more inhibition) in test [10] stood at 95.5%. This molecule also came in with a growth, % of control in test [11] of 104%. In addition, the efficacy in test [1] is -10.6% (inactive). The call in [2], in test [3], in test [4], in [5] and in [6] was inactive.

With `Cc1cc(OCCOCC[N+](C)(C)Cc2ccccc2)ccc1C(C)(C)CC(C)(C)C`, the efficacy in test [1] is -204% (inactive). In addition, the results for the AC50 in test [2], in [3] and in test [5] were 8.91 µM (active), 3.98 µM (active) and 3.98 µM (active), respectively.

For `CCCCCCCCCCCCCC[N+](C)(C)Cc1ccccc1`, the efficacy in test [1] was -210% (inactive). In addition, the AC50 is 39.8 µM (active) in test [2], 25.1 µM (active) in test [3] and 25.1 µM (active) in test [5].

Take `CNCC(O)c1ccc(O)cc1` (stereo not given): the parasite growth, % of DMSO control in test [9] was determined as 81.9%. Moreover, the parasite growth remaining, % of DMSO control (lower = more inhibition) in [10] turned out to be 99.8%. Moreover, the parasite growth, % of control (lower = inhibition) in test [14] is 71%. Also, the efficacy in test [1] was -23.3% (inactive). Besides, the outcome in test [2], in test [3], in [4], in [5] and in test [6] was inactive.

Turning to `Cn1ccc2cc3c(cc21)CCN3C(=O)Nc1cccnc1`, the efficacy in test [1] was -35.6% (inactive). Besides, the molecule was called inactive in test [2], in test [3], in test [4], in [5] and in [6]. Moreover, the Potency entry in test [7] and in test [8] was “inactive” each time.

Consider `CCCCCCCCCCCCCCCC[N+](C)(C)CC`, for which the efficacy in test [1] was -76.8% (inactive). The figures for the AC50 in test [2], in test [3] and in test [5] were 25.1 µM (active), 11.2 µM (active) and 11.2 µM (active), respectively.

For the molecule `Cn1c(CCCC(=O)O)nc2cc(N(CCCl)CCCl)ccc21`, the result in test [15], in test [16], in test [4], in [17] and in [18] was inactive.

As to `O=c1c(O)c(-c2ccc(O)c(O)c2)oc2cc(O)cc(O)c12`, in [4], the molecule was classed as inactive.
